# Data from paper PMC7819943, “Rice protein-binding microarrays: a tool to detect cis-acting elements near promoter regions in rice”.
# Whole data set: some 39,000 sequences, median “fluorescence intensity (a.u.)” near 4,300, cut for the highest 2% near 39,000. The list comes from a sample in which the highest values are over-represented; it also holds similar and randomly drawn sequences.
# Biological target: T1, OsSMF1 (Oryza sativa, UniProt Q6ZLB0 1-436)
# T1 sequence: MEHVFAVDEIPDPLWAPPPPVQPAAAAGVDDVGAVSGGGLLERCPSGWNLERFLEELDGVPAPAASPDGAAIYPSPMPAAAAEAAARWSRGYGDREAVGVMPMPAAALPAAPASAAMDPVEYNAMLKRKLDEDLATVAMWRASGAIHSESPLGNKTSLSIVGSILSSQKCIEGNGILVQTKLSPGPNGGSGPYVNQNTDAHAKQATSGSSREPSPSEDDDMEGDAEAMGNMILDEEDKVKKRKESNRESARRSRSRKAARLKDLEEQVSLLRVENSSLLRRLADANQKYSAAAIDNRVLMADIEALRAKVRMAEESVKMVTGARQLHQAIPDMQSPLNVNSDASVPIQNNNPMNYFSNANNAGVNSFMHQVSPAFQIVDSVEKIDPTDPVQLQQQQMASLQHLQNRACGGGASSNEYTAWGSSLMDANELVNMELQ
# Test: protein-binding microarray (RPBM); PBS, 2% BSA, 51.3 ng/ul salmon testes DNA, 50 uM zinc acetate, 200 nM TF, 25 C, 1 h; high values mean tight binding
# Settings: protein: recombinant; tags: N-terminal polyhistidine and DsRed monomer fusion (pET32a); chain copies: 2; label: CyDye5-dUTP incorporated in the synthesized complementary strand; 3' TTTTT single-stranded linker to array surface; dsDNA, one strand shown
# Procedure, shortened: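 The binding signal for each feature is its fluorescence intensity in arbitrary units. An Axon 4000B scanner was used to read a custom Agilent array that had been made double-stranded with Cy5-dUTP primer extension, blocked with 2% BSA, incubated at 25 °C for 1 h with 200 nM protein in PBS, 2% BSA, salmon testes DNA and 50 µM zinc acetate, and washed. The protein was an N-terminal polyhistidine–DsRed transcription factor fusion from E. coli BL21-CodonPlus, purified on Ni–NTA.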
row,Sequence,binding signal
1,TTTTCATTTTAGTGCCACGTAAGCACCACATCGATGCCACCGGAGTCACCTAGTGCAG,41200 fluorescence intensity (a.u.)
2,GCCTTTCTCTCCACCGCGATTTCTATATATAAAACGCCCCCGGAGTCACCTAGTGCAG,9620 fluorescence intensity (a.u.)
3,CCCGAGAGCGAACGGCCGTCTGCCACGTCATTTTCGCCGCCGGAGTCACCTAGTGCAG,29700 fluorescence intensity (a.u.)
4,GCAGCCACGACGCCCGCCAATGCTGCCGCCGCCATCGATGCGGAGTCACCTAGTGCAG,5300 fluorescence intensity (a.u.)
5,TATGTTGAGTTTGAATTTGTATATTTATGAAATGGCATATCGGAGTCACCTAGTGCAG,33000 fluorescence intensity (a.u.)
6,GAGCTTCTGACTCATCTTTACTAGGAAGGGTCTTTTCAAGCGGAGTCACCTAGTGCAG,39100 fluorescence intensity (a.u.)
7,CTTCACTAAGGTCATCGTCGTGCCTTCCTCGTCCTCCTCCCGGAGTCACCTAGTGCAG,43800 fluorescence intensity (a.u.)
8,CCGGATCGAATTGCCACGTAAGCGTCACGTCACTGCCACACGGAGTCACCTAGTGCAG,17100 fluorescence intensity (a.u.)
9,AAAGTCAATATAGGAATACAATTTAGAAGTAACTTAAATTCGGAGTCACCTAGTGCAG,25600 fluorescence intensity (a.u.)
10,AATTTCAGTACTCAGTTCATTAAATTAATTAAAGAAAGGCCGGAGTCACCTAGTGCAG,51100 fluorescence intensity (a.u.)
11,GCGGAGGCCGCCGGCTGACGTGGCTCCCAACGGCCGGGAGCGGAGTCACCTAGTGCAG,21200 fluorescence intensity (a.u.)
12,GCGTGTGCATCTGCCATGTAATCCAAAATATAGCCATGAACGGAGTCACCTAGTGCAG,3660 fluorescence intensity (a.u.)
13,TCCCCTTCACCGCAACTTCGGCGAAGTCAAGAAGGAGTAGCGGAGTCACCTAGTGCAG,43800 fluorescence intensity (a.u.)
14,AGTGGAAGCAGGTCTTTTACTGATCGATCAAGGTCTGATGCGGAGTCACCTAGTGCAG,16800 fluorescence intensity (a.u.)
15,GGGCGGAGCTAGAATAAAATAAAGGAGGGTTCCACTCGTTCGGAGTCACCTAGTGCAG,23100 fluorescence intensity (a.u.)
16,TACGTGTGTTGATTTCCGTGACATATGCATAAATTTCTTTCGGAGTCACCTAGTGCAG,3530 fluorescence intensity (a.u.)
17,ATATAAATAGGTTTCGAGGTAGAATATCAAAACAAGGATGCGGAGTCACCTAGTGCAG,39300 fluorescence intensity (a.u.)
18,ATAAAATTTTATGATATATAGATAATAATTTTACTTGCAACGGAGTCACCTAGTGCAG,4550 fluorescence intensity (a.u.)
19,TCAGCGAATTGGTACGTACCCTTGTACGTGTTGACGCCATCGGAGTCACCTAGTGCAG,3650 fluorescence intensity (a.u.)
20,CAACACCGCCACGTAGGCGCCACATCAGCAAAACCATCCTCGGAGTCACCTAGTGCAG,23200 fluorescence intensity (a.u.)
21,GAAAGTGGACGCGCGCGGTCTGGCGTCACCTGGGCCGAAACGGAGTCACCTAGTGCAG,3320 fluorescence intensity (a.u.)
22,TCATACACATACAACTTTTCAGTCACATCATTTACAATTTCGGAGTCACCTAGTGCAG,29000 fluorescence intensity (a.u.)

row,Sequence,binding signal
1,CCCCTTCATGCCAGCACGCTCCCCACATCCACCCACCACCCGGAGTCACCTAGTGCAG,3320 fluorescence intensity (a.u.)
2,GAAATGCCAAGTGTGAGAAGATGACGCACCCAAATGCAACCGGAGTCACCTAGTGCAG,5640 fluorescence intensity (a.u.)
3,CATCATCATCTCTTCTCCTCTCTCTCTCTCTTTCCTTTTCCGGAGTCACCTAGTGCAG,8580 fluorescence intensity (a.u.)
4,CCACGGGTTCTTCCTCGATGCCTTCTCCGGCGCCGTCCGGCGGAGTCACCTAGTGCAG,45300 fluorescence intensity (a.u.)
5,GAGGGGATGACGGTGGTCTCGGCAGCGGATGACGGCGGCGCGGAGTCACCTAGTGCAG,4490 fluorescence intensity (a.u.)
6,CAACAAATTTAAATTTATAGACGTCACCATACTGAAGGCGCGGAGTCACCTAGTGCAG,5460 fluorescence intensity (a.u.)
7,AGTATCAGATTCCAACTCACATGCCACGTCACATGCATGCCGGAGTCACCTAGTGCAG,42200 fluorescence intensity (a.u.)
8,CTCCGATACGTATCCCGTACGTATCGCTATTTACTTCGATCGGAGTCACCTAGTGCAG,4930 fluorescence intensity (a.u.)
9,AGCCTTGTCATGTAAACCTATCCTTTTGAGACACGTGCGTCGGAGTCACCTAGTGCAG,5780 fluorescence intensity (a.u.)
10,TATATATTATACCATTAATGACTGATCCTACCCTCTCATACGGAGTCACCTAGTGCAG,3290 fluorescence intensity (a.u.)
11,CGTAGAGGAATAACAATGGAACGTCATCCCTCTCTGTTCGCGGAGTCACCTAGTGCAG,4120 fluorescence intensity (a.u.)
12,ATATTCGTCTCTATCGCTTAAGGCGGTTAGTTGCGTGTCACGGAGTCACCTAGTGCAG,3930 fluorescence intensity (a.u.)
13,TACGTTGAATATTACCCTCTTGATGACTTGACTAATTTTACGGAGTCACCTAGTGCAG,3880 fluorescence intensity (a.u.)
14,TATTTGTATTATGTTGCAAATGTTGCAATATATATATTTACGGAGTCACCTAGTGCAG,15300 fluorescence intensity (a.u.)
15,ACGGCGGGAACAATTGTGGGCGGTGGCCTTGGCCGAATCGCGGAGTCACCTAGTGCAG,55000 fluorescence intensity (a.u.)
16,TAATCCAGTACTACTTGCTGTGACAGTGTGATGTGCTTGTCGGAGTCACCTAGTGCAG,3540 fluorescence intensity (a.u.)
17,CCTCCGACATCTCCAGCCAATTCCAGCTCAGCTCTCGCCGCGGAGTCACCTAGTGCAG,4150 fluorescence intensity (a.u.)
18,GCGCTGCCACGAGTGCCCGCGTCATCCCGTCCCCTCGCACCGGAGTCACCTAGTGCAG,6120 fluorescence intensity (a.u.)
19,TGGCCGGAATCACACGCACAAGGTGCTGCGTCACCTATAACGGAGTCACCTAGTGCAG,9040 fluorescence intensity (a.u.)
20,GGGCCCCGCAGGCGCAGGCGCAGCGGTACGCCGTCGTCGGCGGAGTCACCTAGTGCAG,54200 fluorescence intensity (a.u.)
21,GCCCGCCCGTCCCGTCCGACGTCCGCGTCACGCACGCGCGCGGAGTCACCTAGTGCAG,7940 fluorescence intensity (a.u.)
22,GCCATCCAACTATTTTCATGGATCAACATCATAGTAGTATCGGAGTCACCTAGTGCAG,3140 fluorescence intensity (a.u.)
